Bioassay records from PubChem.
ADAM17 inh: inhibits human ADAM17 | recombinant ADAM17, EDANS/DABCYL FRET peptide cleavage | inhibition, % at 6.95 µM | 0.83% of 370,000 active | P78536;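 active = inhibition above the mean of compounds lying between control limits plus 3 SD, set per campaign, cut at about 8.5% in these data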
HGIII-sPLA2 inh: Inhibits HGIII-sPLA2 liposome hydrolysis, primary screen. Q9NZ20. QFRET BODIPY PC-A2 liposome hydrolysis, fluorescence. 0.56% of 370,000 active. inhibition, % at 12.2 µM;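 active = inhibition above mean plus 3 SD of compounds lying within the high and low control bounds, cut at about 19% in these data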
GRIN3A LBD mod: modulates the human NR3A ligand-binding domain; NR3A LBD differential scanning fluorimetry, Tm shift; 0% = protein alone, 100% = glycine-bound protein; Tm shift relative to glycine control, % at 25 µM; AID 1259313; 2.5% of 340,000 active;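 active = melting temperature shift of at least 10% of the positive control shift, at one fixed dose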
FAS TE block: inhibitors of human fatty acid synthase thioesterase domain; AID 602261; inhibition, % at 15 µM; 0.67% of 360,000 active; recombinant FAS-TE, OMFH fluorogenic substrate, fluorescence endpoint; P49327;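 active = compounds whose normalised, plate-corrected inhibition of enzyme fluorescence in the single-dose primary screen is 50% or more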
Target sequence (P49327 whole entry, looked up, the tested form may be a part): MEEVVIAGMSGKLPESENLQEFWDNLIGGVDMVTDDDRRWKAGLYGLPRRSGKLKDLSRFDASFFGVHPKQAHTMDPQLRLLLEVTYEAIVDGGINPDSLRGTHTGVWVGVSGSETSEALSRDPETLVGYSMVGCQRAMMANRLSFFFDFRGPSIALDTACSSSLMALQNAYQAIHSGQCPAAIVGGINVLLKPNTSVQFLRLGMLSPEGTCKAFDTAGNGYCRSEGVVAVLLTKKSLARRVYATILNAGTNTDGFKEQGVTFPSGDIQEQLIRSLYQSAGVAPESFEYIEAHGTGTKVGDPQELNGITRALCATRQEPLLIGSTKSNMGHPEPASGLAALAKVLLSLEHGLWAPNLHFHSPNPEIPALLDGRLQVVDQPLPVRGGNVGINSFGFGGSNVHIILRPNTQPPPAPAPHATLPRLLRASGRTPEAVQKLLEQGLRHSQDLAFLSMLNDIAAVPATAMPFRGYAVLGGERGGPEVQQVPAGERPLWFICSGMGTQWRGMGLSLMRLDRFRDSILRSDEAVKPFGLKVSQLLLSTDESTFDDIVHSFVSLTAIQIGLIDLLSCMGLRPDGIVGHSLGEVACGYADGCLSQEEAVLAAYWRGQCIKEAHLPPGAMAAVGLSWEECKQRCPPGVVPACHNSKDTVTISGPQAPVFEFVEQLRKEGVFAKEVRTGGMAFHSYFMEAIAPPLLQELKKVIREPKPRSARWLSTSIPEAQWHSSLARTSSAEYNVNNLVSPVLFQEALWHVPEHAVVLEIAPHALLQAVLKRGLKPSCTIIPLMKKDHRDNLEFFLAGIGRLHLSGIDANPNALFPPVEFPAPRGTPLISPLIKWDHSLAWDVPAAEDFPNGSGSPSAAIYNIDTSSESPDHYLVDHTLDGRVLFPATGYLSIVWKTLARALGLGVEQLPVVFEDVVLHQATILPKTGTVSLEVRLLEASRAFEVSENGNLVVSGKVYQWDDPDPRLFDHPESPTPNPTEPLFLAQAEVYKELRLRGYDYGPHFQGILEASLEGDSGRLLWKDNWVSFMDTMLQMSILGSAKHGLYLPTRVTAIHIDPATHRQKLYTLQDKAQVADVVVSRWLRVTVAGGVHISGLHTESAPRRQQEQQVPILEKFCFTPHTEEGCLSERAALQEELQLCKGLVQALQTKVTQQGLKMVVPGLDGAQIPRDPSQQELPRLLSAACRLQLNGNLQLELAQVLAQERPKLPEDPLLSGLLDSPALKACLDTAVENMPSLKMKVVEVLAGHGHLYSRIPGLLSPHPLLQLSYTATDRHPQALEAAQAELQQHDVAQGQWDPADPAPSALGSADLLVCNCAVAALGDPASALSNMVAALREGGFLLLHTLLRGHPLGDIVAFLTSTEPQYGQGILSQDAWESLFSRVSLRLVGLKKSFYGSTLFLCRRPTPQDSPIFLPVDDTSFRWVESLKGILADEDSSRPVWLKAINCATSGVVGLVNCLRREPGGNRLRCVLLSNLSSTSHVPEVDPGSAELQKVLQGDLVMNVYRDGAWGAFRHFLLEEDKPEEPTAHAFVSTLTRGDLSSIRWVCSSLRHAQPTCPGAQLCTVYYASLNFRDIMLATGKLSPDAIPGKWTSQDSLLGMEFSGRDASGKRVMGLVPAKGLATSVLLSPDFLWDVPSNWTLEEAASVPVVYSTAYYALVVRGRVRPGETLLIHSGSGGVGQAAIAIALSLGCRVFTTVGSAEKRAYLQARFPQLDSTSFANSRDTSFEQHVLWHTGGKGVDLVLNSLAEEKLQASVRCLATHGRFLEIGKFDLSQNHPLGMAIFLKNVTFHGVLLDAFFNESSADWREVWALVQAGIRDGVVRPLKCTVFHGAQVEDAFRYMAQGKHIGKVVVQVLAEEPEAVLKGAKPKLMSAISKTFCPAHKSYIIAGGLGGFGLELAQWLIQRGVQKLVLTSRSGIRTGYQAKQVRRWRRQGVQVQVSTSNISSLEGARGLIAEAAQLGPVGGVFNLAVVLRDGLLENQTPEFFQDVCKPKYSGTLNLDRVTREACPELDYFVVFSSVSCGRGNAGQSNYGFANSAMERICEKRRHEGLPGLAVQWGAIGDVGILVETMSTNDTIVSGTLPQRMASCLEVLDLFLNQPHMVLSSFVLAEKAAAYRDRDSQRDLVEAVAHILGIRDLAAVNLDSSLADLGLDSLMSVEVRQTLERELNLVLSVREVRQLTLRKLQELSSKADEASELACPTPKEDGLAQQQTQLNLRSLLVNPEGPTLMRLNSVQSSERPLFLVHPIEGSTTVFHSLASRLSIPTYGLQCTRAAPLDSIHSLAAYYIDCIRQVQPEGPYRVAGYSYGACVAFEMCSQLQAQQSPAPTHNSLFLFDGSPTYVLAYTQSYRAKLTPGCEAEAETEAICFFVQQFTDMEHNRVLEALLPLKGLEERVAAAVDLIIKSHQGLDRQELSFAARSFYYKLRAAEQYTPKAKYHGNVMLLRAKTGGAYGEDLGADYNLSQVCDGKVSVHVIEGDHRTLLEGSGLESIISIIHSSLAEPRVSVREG
ADAM10 inh: ADAM10 inhibition, QFRET primary screen | O14672 | inhibition, % at 7 µM | AID 720582 | 0.62% of 370,000 active | recombinant ADAM10, EDANS/DABCYL FRET peptide cleavage, 3 h;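 active = inhibition above a per-campaign cutoff equal to the mean of compounds falling between control-based bounds plus 3 SD, cut at about 20% in these data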
Each line names hits and unclear results; the compound was inactive in the other large screens. A selection: hits, their analogues and other compounds. The true share with any hit is near 4.3%.

CCC1CCc2c(sc(NC(=O)CSc3nc(-c4ccco4)cc(C(F)(F)F)n3)c2C#N)C1 (configuration not stated)	GRIN3A LBD mod 12.1
C#CCNC(=O)C[C@H]1C[C@@]2(C(=O)OC)C(=C[C@H](COCc3ccccc3)O[C@@H]2C)N(CCCCCCCC)C1=O	none (no result: GRIN3A LBD mod, FAS TE block)
CCn1c2ccccc2c2cc(NC(=O)c3cccc([N+](=O)[O-])c3)ccc21	GRIN3A LBD mod 17
CCN(CC)CCCNC1CCS(=O)(=O)C1 (configuration not stated)	none
COc1cc2c(cc1NC(=O)c1cncc(Br)c1)oc1ccccc12	GRIN3A LBD mod 23.8
Nc1[nH]c(C(=O)c2ccc(Br)cc2)c(-c2ccncc2)c1C(=O)c1ccccc1	none (no result: GRIN3A LBD mod, FAS TE block)
CCOC(=O)c1sc(NC(=O)c2c(CC)noc2C)nc1C	GRIN3A LBD mod 18.8
CCCCCCCCCCOC(=O)Cn1c(COc2ccccc2C)[n+](C)c2ccccc21	GRIN3A LBD mod 31 (no result: ADAM17 inh, HGIII-sPLA2 inh, ADAM10 inh)
C=CC[C@H](CC(=O)N(CCO)Cc1ccccc1)C(=O)NC[C@H](OC(=O)[C@@H](CC=C)Cc1ccc(F)cc1)c1ccccc1	none
Cc1cccc(S(=O)(=O)N2CCC[C@H]2C(=O)N2CCC[C@@H]2C(=O)NCc2ccccc2)c1	none (no result: GRIN3A LBD mod, FAS TE block)
CS(=O)(=O)NCCNc1ccc(C(F)(F)F)cc1[N+](=O)[O-]	none
COc1ccc2nc(NC(=O)CSc3ccccc3)sc2c1	GRIN3A LBD mod 30.8
CCn1c(=O)n(CC(=O)NCc2ccco2)c(=O)c2ccccc21	GRIN3A LBD mod 11
CC(C)CCNC(=O)NC(=O)COC(=O)/C=C/c1cnc2ccccc2n1	GRIN3A LBD mod 10.7
Cc1ccc(S(=O)(=O)N2CCN(CCc3ccccc3)CC2)c(C)c1	none
O=C(c1cccc(S(=O)(=O)N2CCN(c3ccccc3)CC2)c1)N1CCN(c2ccccc2O)CC1	GRIN3A LBD mod 10
C=CC[C@H](CC(=O)N(CCO)Cc1ccccc1)C(=O)N[C@@H](C)COC(=O)[C@@H](CC=C)Cc1ccc(F)cc1	none
COc1ccc(CCN(Cc2cccs2)S(=O)(=O)c2ccc(C)c(C)c2)cc1OC	none (no result: GRIN3A LBD mod, FAS TE block)
C/C=C(\C)C(=O)Nc1cccc(C2=NOC3(C2)C[C@@H](C(N)=O)N(C(=O)c2cc([N+](=O)[O-])cc([N+](=O)[O-])c2C)C3)c1 (some centres not stated)	none
Nc1cccc(-c2cccc3nncn23)c1	none (no result: GRIN3A LBD mod)
Nc1cc2c(cc1Cl)-c1ccc([N+](=O)[O-])cc1C2=NO	GRIN3A LBD mod 477.2
Cc1ccc(-c2csc(NC(=S)NC(=O)c3cccs3)n2)cc1	none
Cc1nn(-c2ccccc2)c(N2CCCCC2)c1/C=N/NC(=O)c1ccncc1	none
O=C(COC(=O)c1ccc(NS(=O)(=O)c2cccs2)cc1O)Nc1nc2ccccc2s1	GRIN3A LBD mod 18.6
CCCN(CCC)S(=O)(=O)c1ccc(C(=O)Nc2cc3oc4ccccc4c3cc2OC)cc1	none
COc1ccc(NC(=O)c2cccc(S(=O)(=O)Nc3ccc(Br)cc3)c2)cn1	GRIN3A LBD mod 22
COC1=CC(=O)C(O)=C(CCCCCCC/C=C/CCCCCCCC2=C(O)C(=O)C=C(OC)C2=O)C1=O	GRIN3A LBD mod 25 (no result: ADAM17 inh, HGIII-sPLA2 inh, ADAM10 inh)
CC(=O)N/C(=C\c1cccc([N+](=O)[O-])c1)C(=O)NC1CCCCC1	GRIN3A LBD mod 11.2
CC(C)(NS(=O)(=O)OCC(Cl)(Cl)Cl)c1ccccc1	none
O=C(Nc1ccccc1)c1cccc(S(=O)(=O)Nc2ccccn2)c1	GRIN3A LBD mod 16
C=CCC[C@H](Cc1ccc(F)cc1)C(=O)OC[C@@H](C)NC(=O)[C@H](CC=C)CC(=O)N(CCO)Cc1ccccc1	none
S=c1[nH]nc(-c2ccncc2)n1Cc1ccco1	none
CCOC(=O)c1sc(NC(=O)CSc2nccn2C)nc1C	GRIN3A LBD mod 12.6
CCc1ccc(OCC(=O)NC(NC(=S)Nc2ccccc2C)C(Cl)(Cl)Cl)cc1 (configuration not stated)	GRIN3A LBD mod 15
COCCCNC(=O)C[C@@H]1C(=O)N2CCCC3=C2[C@@]1(C(=O)OC)CCCC3	none (no result: GRIN3A LBD mod, FAS TE block)
Cc1ccccc1NS(=O)(=O)c1cc(C(=O)NCCC2=CCCCC2)ccc1Cl	none
CCc1ccc(OCC(=O)NC(NC(=S)Nc2ccccc2)C(Cl)(Cl)Cl)cc1 (configuration not stated)	GRIN3A LBD mod 23
O=C(c1ccncc1F)N1CCC(n2nnc3ncccc32)CC1	none (no result: GRIN3A LBD mod, FAS TE block)
O=C(Nc1nccs1)c1cc2c(s1)-c1ccccc1OC2	none
COc1ccc2c(c1)c(=O)oc1cc(OCC(=O)N3CCCC(C)C3)ccc12 (configuration not stated)	none
CCOC(=O)N1CCN(C(=O)C[C@H]2C[C@@]3(C(=O)OCC)CCCC4=C3N(CCC4)C2=O)CC1	none (no result: GRIN3A LBD mod, FAS TE block)
Cc1[nH][nH]c(=O)c1C(c1cc([N+](=O)[O-])ccc1O)c1c(C)[nH][nH]c1=O	GRIN3A LBD mod 10.2
Cc1cccc(NC(=S)NC(NC(=O)OCc2ccccc2)C(Cl)(Cl)Cl)c1 (configuration not stated)	GRIN3A LBD mod 27
CCOC(=O)c1cc(-c2ccc(C)cc2)n(CCC(=O)N2CCN(c3ccccn3)CC2)c1C	GRIN3A LBD mod 12.6
c1cncc(-c2nc3cc4ccccc4cc3[nH]2)c1	GRIN3A LBD mod 22
COc1cc2c(cc1NC(=O)CCC(=O)O)oc1ccccc12	none
Fc1cccc(/C=N/Nc2ccccn2)c1	GRIN3A LBD mod 12.8
COc1cc2c(cc1NC(=S)Nc1cccc(C(F)(F)F)c1)oc1ccccc12	GRIN3A LBD mod 29.2
Cc1cccc(C(=O)OCC(=O)NC2CCCCCCC2)c1	none
CC(COc1cccc(C(F)(F)F)c1)CN1CCC(C(O)(c2ccccc2)c2ccccc2)CC1 (configuration not stated)	none (no result: GRIN3A LBD mod, FAS TE block)
c1ccc(-c2noc(-c3ccccc3-c3ccccc3)n2)cc1	GRIN3A LBD mod 13.1
O=C(NCc1nc(-c2ccc(C(F)(F)F)cc2)no1)Nc1ccc(OC(F)(F)F)cc1	GRIN3A LBD mod 36
CCn1c(SCC(=O)NN=Cc2c(C)nn(-c3ccccc3)c2C)nnc1-c1ccc(OC)c(OC)c1	none (no result: GRIN3A LBD mod, FAS TE block)
O=C(CSc1ncn(-c2ccccc2)n1)Nc1nc2ccccc2s1	GRIN3A LBD mod 21.9
CCCCc1nc(N2CCOCC2)c(C#N)c2c1COC(C)(C)C2	GRIN3A LBD mod 15.0
Cc1ccccc1NC(=O)Cn1nnc(-c2ccncc2)n1	none (no result: GRIN3A LBD mod, FAS TE block)
CC1=C2NC(N)=[N+](Cc3ccc4c(c3)OCO4)CC2n2c(=O)n(-c3ccccc3)c(=O)n2C1 (configuration not stated)	none (no result: GRIN3A LBD mod, FAS TE block)
COc1ccc(Cn2c(C(C)C)nc3sc4ccccc4c(=O)c3c2=O)cc1	none
O=C(Nc1ccc(Cl)cc1)Nc1ccc(Cl)c(Cl)c1	GRIN3A LBD mod 16 (no result: FAS TE block)
CCCc1c(C(=O)N/N=C/c2ccc(OC)c(OCc3ccccc3)c2)nnn1-c1nonc1N	GRIN3A LBD mod 37.1
Cc1ccc(-c2c(NC(=O)c3cccc(C)c3)nc3ncccn23)cc1	none (no result: GRIN3A LBD mod, FAS TE block)
Cc1ccccc1Cn1cc(CN2[C@H](Cc3ccccc3)COc3cc(Br)ccc3S2(=O)=O)nn1	none (no result: GRIN3A LBD mod, FAS TE block)
O=C(COc1ccccc1)N1CCN(c2ccc([N+](=O)[O-])c(N3CCCCC3)c2)CC1	none
CC(C)(C)CC(C)(C)NC(=S)Nc1ccc(S(=O)(=O)N2CCOCC2)cc1	GRIN3A LBD mod 22.1
Cc1ccc(OCc2nnc(SCC(=O)Nc3ccc(S(N)(=O)=O)cc3)n2-c2ccc(Cl)cc2)cc1	none (no result: GRIN3A LBD mod, FAS TE block)
CC(C)(C)OC(=O)N1CCC(NC(=O)c2[nH]cnc2C(=O)Nc2ccccc2)CC1	none
